Screens from PubChem.
A selection: hits, their analogues and other compounds. The true share with any hit is near 3.6%.
mHTT-CaM PPI inh = disrupts binding of mutant huntingtin to calmodulin. AlphaScreen His-mHTT/GST-CaM binding, luminescence. 190,000 compounds, 3.6% hits. P42858. inhibition, % at 15 µM
Pf apPOL block = Pf-apPOL DNA polymerase inhibition. Recombinant Pf-apPOL, molecular beacon fluorescence, 1.5 h. inhibition, % at 10 µM. 210,000 compounds, 0.25% hits. AID 1794808
Numbers stand for hits; 0 = inactive; - = not tested or not shown. No stated cut-off is given here; in the data, active means inhibition above about 50%; inactive means the rest.

SMILES | mHTT-CaM PPI inh | Pf apPOL block
COc1ccccc1C(=O)N1CCC2(CC1)NC(=O)N(Cc1ccc(Cl)cc1)C2=O | 0 | 0
Fc1ccc(CN2CCc3nc(Nc4ccc5c(c4)OCO5)ncc3C2)c(F)c1 | 0 | 0
O=C(/C=C/c1cccc(NC(=O)c2cccs2)c1)c1ccccc1 | 0 | 0
N#CC1=C(N)SC(N)=C(C#N)C1c1cccc(Cl)c1 | 74 | 0
C=CCSc1nc(O)cc(=O)n1C | 0 | 0
O=C1OC(c2ccccc2F)=N/C1=C\c1ccccc1F | 0 | 0
CCCC(=O)NC(c1ccc(OC)cc1)c1cc(Cl)c2cccnc2c1O (centres undefined) | 0 | 0
O=C(C1CC1)N1CCc2sc(S(=O)(=O)NCc3ccccc3F)cc2C1 | 0 | 0
COc1ccccc1N1C(=O)C=C(c2ccc(Cl)cc2)C1=O | 0 | 0
Cc1cc(C)n2nc(SCc3cc(=O)n4cc(Br)ccc4n3)nc2n1 | 0 | 0
N#CC1=C(N)OC2=C(CC/C2=C\c2ccc(F)cc2)C1c1ccc(F)cc1 (centres undefined) | 77 | 0
O=C(CSc1cccc2cccnc12)c1ccc(F)cc1 | 0 | 0
O=C(C[n+]1cc(Br)cc2ccccc21)c1ccccc1 | 60 | 0
Cc1ccc(CN2C(=O)NC3(CCN(C(=O)COc4cccc(C)c4)CC3)C2=O)cc1 | 0 | 0
CC(C)(C)c1csc(NC(=O)c2ccc(N3CCOCC3)c([N+](=O)[O-])c2)n1 | 55 | 0
CC(C)(C)c1ccc(-c2ccnc(N3CCN(C(=O)C(Cl)Cl)CC3)n2)cc1 | 0 | 0
COCC(C)(C)NS(=O)(=O)c1ccccc1 | 0 | 0
Cc1ccc(C(=O)N2CCC(CCNS(=O)(=O)c3ccccc3Cl)CC2)cc1 | 0 | 0
COc1ccc(-c2ccccc2)cc1NCc1cc(OC)c(O)c([N+](=O)[O-])c1 | 66.1 | 0
O=[N+]([O-])c1ccc(-c2cn3c(n2)SCC3)cc1 | 0 | 0
CC(=O)Nc1cccc(N=Cc2cc(Cc3ccccc3)cc([N+](=O)[O-])c2O)c1 | 51 | 0
O=C(Nc1cccc(N=Cc2cc(Cl)cc([N+](=O)[O-])c2O)c1)c1ccco1 | 68 | 0
COc1ccccc1CCC(=O)N1CCc2nc3cc(-c4ccccc4)[nH]n3c(=O)c2C1 | 0 | 0
COc1nc(N)c(C#N)c(-c2ccc3c(c2)OCO3)c1C#N | 0 | 0
Cc1ccccc1C(=O)N1CCCC(c2ccnc(Nc3cccc(F)c3)n2)C1 (centres undefined) | 99 | 0
SMILES | mHTT-CaM PPI inh | Pf apPOL block
COc1ccccc1-c1noc(C2CCCN2C(=O)CSc2ccncc2)n1 (centres undefined) | 0 | 0
CCSc1nnc(-c2nn(C)c3c2CN(C(=O)c2ccc(OC)c(OC)c2)CC3)n1C | 0 | 0
Cc1cccc([C@H]2[C@@H]3C=CCC[C@@]3(C)C(=O)N2Cc2ccccc2)c1 | 0 | 0
COc1cccc(C(=O)N2CCN(c3ccc(-c4ccccn4)nn3)CC2)c1OC | 100 | 0
COc1cccc(CC(=O)N2CCC(c3noc(-c4ccccc4)n3)CC2)c1 | 0 | 0
O=C(c1ccc(F)c(F)c1)N1CCC(n2cnnc2-c2ccccc2)C1 (centres undefined) | 0 | 0
O=C(CSC1CCCC1)N1CCN(c2ccc(-c3ccccn3)nn2)CC1 | 100 | 0
Cc1c(Br)cc(C(=O)NC(C)(C)CO)c(C)c1C | 0 | 0
CCCc1nnc(NC(=O)C(CC)Sc2nnnn2-c2ccccc2)s1 (centres undefined) | 0 | 0
O=C1N=C(N2CCOCC2)S/C1=C\c1ccc(-c2ccccc2)o1 | 80 | 0
O=C(Nc1ccc(N=Cc2c(O)cccc2Cl)cc1)c1ccc(F)cc1 | 0 | 0
CC(=O)Nc1ccc(S(=O)(=O)N2CCC(c3noc(-c4ccccc4)n3)CC2)cc1 | 0 | 0
O=C(CCC1CCCCC1)NCc1ccc2[nH]c3c(c2c1)CCCC3 | 98.4 | 0
Cn1cc(-c2nc(C(=O)NCc3ccccc3)cs2)c2cccnc21 | 0 | 0
COc1cc(C(Nc2ccccn2)c2ccc3cccnc3c2O)cc(Br)c1OC (centres undefined) | 98 | 0
COc1ccc(OC)c(NC(=O)N2CCCC2c2ccccc2C)c1 (centres undefined) | 0 | 0
Cc1ccc(C(=O)N2CCc3c(nc4cc(-c5ccccc5Cl)[nH]n4c3=O)C2)cn1 | 0 | 0
CCCCCCCCN1C(=O)CCC1=O | 0 | -
Cc1ccc(C(=O)CC(=O)c2ccccc2O)cc1 | 0 | 0
CCOc1ccc(C2=NC3(CCN(C(C)=O)CC3)NC(c3ccccc3O)C2)cc1 (centres undefined) | 51 | 0
O=C1C(Br)=C(Br)C(=O)c2ccccc21 | 100.0 | 0
CN(C)CCCNC(=O)C1CCN(c2nc3ccc(-c4ccccc4F)nc3s2)CC1 | 0 | 0
